Compound activity deposited in PubChem BioAssay by NMMLSC.
RGS7-Gao reg: human RGS7-Galphao interaction regulation. P09471. Multiplexed bead flow cytometry, RGS7-Galphao binding; actives lie on both sides. binding response (% of control), % at 10 µM. hit rate 0.35% among 220,000. AID 1439; in the data active = binding response below about 49% or above about 150%; inconclusive = no clear call, values can overlap the other calls; inactive = in between;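 also: fluorescent Galphao held in activated GDP-AlF4 state binding bead-coupled RGS7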
Target sequence (P09471 whole entry, looked up): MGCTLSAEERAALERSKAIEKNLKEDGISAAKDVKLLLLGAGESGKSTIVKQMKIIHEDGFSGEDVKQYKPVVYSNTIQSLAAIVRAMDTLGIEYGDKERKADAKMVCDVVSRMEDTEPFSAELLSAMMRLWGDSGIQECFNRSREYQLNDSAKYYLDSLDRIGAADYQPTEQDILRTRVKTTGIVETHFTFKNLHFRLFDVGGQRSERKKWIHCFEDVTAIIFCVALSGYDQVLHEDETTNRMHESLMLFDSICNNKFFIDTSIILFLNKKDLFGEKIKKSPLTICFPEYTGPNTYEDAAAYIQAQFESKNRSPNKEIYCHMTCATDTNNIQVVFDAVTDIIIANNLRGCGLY
GSH bead fluor: GSH bead compound fluorescence profile; GSH beads flow cytometry, compound fluorescence 488/530 nm; stronger effect = higher value; hit rate 0.25% among 190,000; AID 1776; fluorescence (KMESF) at 10 µM; in the data active = fluorescence above about 89;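 also: glutathione beads carrying GST-tagged Bcl family fusion proteins plus one bare bead set; values are compound well signal with DMSO vehicle wells as background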
RGS16-Gao HTS: modulates binding between human RGS16 and Galphao; binding response (% of control), % at 10 µM; O15492+P09471; AID 1441; hit rate 0.38% among 220,000; bead-based flow cytometry RGS16-Galphao binding, fluorescence; actives lie on both sides; call rule not given here;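 also: Galphao activated by GDP with aluminum fluoride before binding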
Target sequence (O15492 whole entry, looked up): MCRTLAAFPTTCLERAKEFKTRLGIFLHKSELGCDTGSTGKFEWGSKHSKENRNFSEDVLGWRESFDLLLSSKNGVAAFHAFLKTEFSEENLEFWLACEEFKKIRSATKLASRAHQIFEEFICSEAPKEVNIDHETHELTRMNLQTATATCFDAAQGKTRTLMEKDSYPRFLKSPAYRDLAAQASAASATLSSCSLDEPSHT
Target sequence (P09471 whole entry, looked up): as the sequence (P09471 whole entry, looked up) above
Avidin bead fluor: avidin bead compound fluorescence profile | Avidin beads, compound fluorescence 488/530 nm, flow cytometry; stronger effect = higher value | fluorescence (KMESF) at 10 µM | hit rate 0.38% among 220,000 | AID 1775; in the data active = fluorescence above about 47
RGS8-Gao: regulators of human RGS8-Galphao interaction; P09471; multiplexed bead flow cytometry, RGS8-Galphao binding; actives lie on both sides; response (percent of control binding), % at 10 µM; hit rate 0.34% among 220,000; AID 1423; in the data active = response below about 60% or above about 140%; inactive = in between;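 also: Galphao activated as the GDP aluminium fluoride complex binding bead-coupled RGS8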
RGS4-Gao reg: human RGS4-Galphao interaction regulation | P09471 | Multiplexed bead flow cytometry, RGS4-Galphao binding; actives lie on both sides | binding response (% of control), % at 10 µM | hit rate 0.33% among 220,000; in the data active = binding response below about 49% or above about 150%; inactive = in between;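 also: fluorescent Galphao activated with aluminum fluoride binding bead-coupled RGS4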
Starred values were filed as active, the others as inactive; ? = inconclusive; · = no result given; [ ] = dose if it differs, or a comment. Compounds with a hit are over-represented: about 1.2% of the library has one in this group of screens.

SMILES	RGS7-Gao reg	GSH bead fluor	RGS16-Gao HTS	Avidin bead fluor	RGS8-Gao	RGS4-Gao reg
CCc1nc2c(sc3nc4c(cc32)COC(C)(C)C4)c(=O)n1Cc1ccco1	114.1	18	97.2	65*	92.8	104.1
Cc1ccc(CS/C(Nc2ccccc2C)=C(\C#N)C(=O)NCc2ccco2)c(C)c1	100.3	14	98.6	10	100.2	100.1
O=C(N/N=C/c1ccc(-c2ccccc2[N+](=O)[O-])o1)c1cncc(Br)c1	78.1	6	22.8	83*	80.3	85.0
CC(Oc1ccc(Cl)cc1Cl)c1nc(-c2ccc(NC(=O)c3ccncc3)cc2)no1 (stereo not drawn)	95.7	97*	100.6	4	94.0	102.4
CCCCCCNC(=O)N[C@H](C(=O)NCCC[C@H]1CN2C(=NC[C@H]2C)N1CCC(c1ccccc1)c1ccccc1)C(C)O (stereo partly drawn)	?	·	59.7	12	70.1	94.8
CC(=O)NC1C(OCc2ccccc2)OC2COC(C)(C)OC2C1O (stereo not drawn)	105.3	26	113.8	11	104.5	103.9
O=C(NCCN1CCOCC1)c1cc2sccc2n1Cc1ccc(Cl)cc1	109.1	15	102.2	52*	102.3	103.8
Cc1cc(N2CCC(C)CC2)nc(-c2ccccc2O)n1	?	·	98.6	7	99.1	101.7
COc1cccc(CN(C)Cc2nc(Cc3ccccc3Cl)no2)c1	99.2	9	98.0	2	97.6	97.2
COc1ccc(/C=N/Nc2nc(Nc3ccccc3)nc(N3CCCC3)n2)cc1	124.7	24	107.0	78*	107.6	98.0
Cc1sc2nc3c4ccccc4c(NCc4ccco4)nn3c(=O)c2c1C	119.5	8	104.2	65*	99.2	103.2
CCc1ccc(C(=O)COC(=O)CNC(=O)c2cccs2)cc1	138.8	44	103.0	78*	102.1	107.3
COC(C[C@@H](O)[C@@H](C)[C@H](O)COCc1ccccc1)OC	?	·	110.2	10	109.6	110.5
O=C(Nc1nc(-c2ccccc2)cs1)c1cccc([N+](=O)[O-])c1	12.8*	19	1.7*	-2	11.8*	21.4*
N#CC1=C(N)Oc2c(ccc3cccnc23)C1c1ccccc1 (stereo not drawn)	?	·	104.0	6	105.5	103.1
Cc1ccsc1C(=O)OC1CCOC1=O (stereo not drawn)	89.4	271*	96.8	7	95.5	93.5
CC(C)NC(=O)COC(=O)c1ccc(Oc2ccccc2)cc1	104.4	265*	109.1	9	108.5	104.1
COC(=O)C(Cc1cnc(Cl)s1)(C(=O)OC)c1ccc([N+](=O)[O-])cc1[N+](=O)[O-]	101.7	272*	116.7	7	104.0	99.2
COc1ccc(-c2[nH]nc3c2C(c2ccc(OC(=O)N4CCOCC4)cc2)C(C#N)=C(N)O3)cc1 (stereo not drawn)	45.3*	16	38.0	13	52.2*	44.3*
CCN(Cc1cc2cc(C)ccc2[nH]c1=O)C(=O)c1cccc([N+](=O)[O-])c1	?	·	82.5	5	88.1	83.4
Cc1ccc2c(CSc3nnc(C4CC4)n3N)cc(=O)oc2c1	100.5	262*	101.9	9	99.2	100.6
Cc1cc(C)c(C#N)c(SCCS(=O)(=O)c2ccc(Cl)cc2)n1	?	·	84.2	6	91.4	89.6
CC(C)(C)c1ccc(-c2noc(-c3ccno3)n2)cc1	?	·	98.2	4	98.6	97.9
CC(=O)Nc1ccc(OCC(O)Cn2nc(C)c(C(C)=O)c2C)cc1 (stereo not drawn)	148.7	24	102.9	73*	97.9	107.8
CCOc1ccc(-c2c(C(=O)N/N=C/c3ccc(OC)cc3)nnn2-c2nonc2N)cc1	94.1	10	107.8	6	101.6	96.0
SMILES	RGS7-Gao reg	GSH bead fluor	RGS16-Gao HTS	Avidin bead fluor	RGS8-Gao	RGS4-Gao reg
CCN1C(=O)C2(SC(NC(C)=O)=NN2C(C)=O)c2cc(C)cc(C)c21 (stereo not drawn)	77.0	5	7.7	6	76.1	75.2
C=CCNC(=O)CCCc1ccccc1	113.7	22	100.4	52*	101.2	101.1
Cc1ccccc1N1CCN(S(=O)(=O)c2ccccc2)CC1	104.5	98*	105.8	12	106.3	107.2
CC1(C)Cc2c(sc3[nH]c(=S)[nH]c(=O)c23)CO1	101.0	11	99.8	20	104.7	102.5
CS(=O)(=O)N1CCN(C(=O)c2cccnc2)CC1	96.7	67	83.3	7	96.0	87.5
CC12CCC(C(=Nc3ccc(N=C4C(=O)C5(C)CCC4C5(C)C)cc3)C1=O)C2(C)C	?	·	96.6	57*	99.7	111.8
Cc1ccc(S(=O)(=O)N(CC(=O)N2CCCCCC2)c2ccccc2)cc1	98.5	34	101.3	9	101.0	99.8
Cn1c2ccccc2c2c(C(=O)N3CCN(c4ccccn4)CC3)cn(C3CCCC3)c(=O)c21	102.7	13	106.7	9	102.0	103.1
CC(=O)Nc1ccc(NC(=S)Nc2ccc(F)cc2)cc1	?	10	101.6	8	101.8	98.5
Cc1cc(C(C)(C)C)oc1C(=O)Nc1ccc(CC(=O)O)cc1	93.2	239*	62.0	4	99.6	93.2
COCCNC(=O)C1(C)Oc2ccccc2NC1=O (stereo not drawn)	98.5	260*	101.2	7	103.8	102.0
O=[N+]([O-])c1ccc(NCCNCCOc2nonc2-c2ccccc2)c([N+](=O)[O-])c1	104.2	10	108.7	15	105.8	101.4
O=C(Nc1cccnc1)c1c(O)c2cccc3c2n(c1=O)CC3	133.8	231*	125.1	9	119.6	170.9*[activator]
O=C(CSc1nnc(-c2ccncc2)n1-c1ccc(Cl)cc1)N1CCOCC1	131.8	18	104.4	77*	98.1	107.3
CCOC(=O)c1cnn(-c2ccc(C)cc2)c1N	94.7	255*	102.5	8	104.0	104.3
CS(=O)(=O)N(CC(=O)Nc1cccnc1)c1ccc2c(c1)OCCO2	101.3	35	139.9	9	108.7	109.1
CC(O)C1C(=O)OC2(C)CC(C)(C)NC(=S)N12 (stereo not drawn)	105.8	119*	111.9	5	103.1	111.5
O=C(Nc1ccc(Nc2ccccc2)cc1)C(Cl)(Cl)Cl	101.7	2	105.3	12	103.8	97.6
Cc1nn(-c2ccccc2)c(C)c1NC(=O)Cc1cccs1	55.0	17	58.1	6	67.9	55.8
CCCCOc1ccc(Cc2cnc(N)nc2N)cc1	?	·	99.8	6	98.7	99.8
COc1ccc(C2C(C(=O)NC(C)C)c3ccccc3C(=O)N2C)cc1OC (stereo not drawn)	117.5	48	86.4	54*	97.2	109.9
Cc1oc2c(O)c(O)ccc2c(=O)c1-c1cnn(-c2ccccc2)c1	46.4*	4	35.2	11	66.7	42.5*
COc1cc(C(=O)NCCc2ccc3c(c2)OCCO3)ccc1OCC(=O)N1CCOCC1	119.3	18	115.3	68*	103.2	107.2
C=C(C)c1cccc(C(C)(C)NC(=O)NCCCn2ccnc2)c1	102.7	25	100.2	50*	100.9	101.5
CCc1nc(NC(C)(C)C)c2cnn(-c3ccccc3)c2n1	?	·	107	4	101	101
